Measurements reported in PubChem BioAssay AID1030 (National Center for Advancing Translational Sciences (NCATS), 2008).
In all, about 220,000 compounds went through this assay and about 16,000 (7.3%) were called active. About 25% were inconclusive and are not listed. Calls follow the shape of the dose curve; as a rule, active = well fitted inhibition curve with a large enough effect (not every such curve was filed as active); inconclusive = small, poorly fitted or top-dose-only effect, or another doubt; inactive = no such curve, though single readings can be large or run the other way. The list comes from a sample in which actives are over-represented; it also holds similar structures and randomly drawn compounds.

Molecular target: Aldehyde dehydrogenase 1A1 (Homo sapiens) (UniProt P00352)
Sequence (P00352 whole entry, looked up): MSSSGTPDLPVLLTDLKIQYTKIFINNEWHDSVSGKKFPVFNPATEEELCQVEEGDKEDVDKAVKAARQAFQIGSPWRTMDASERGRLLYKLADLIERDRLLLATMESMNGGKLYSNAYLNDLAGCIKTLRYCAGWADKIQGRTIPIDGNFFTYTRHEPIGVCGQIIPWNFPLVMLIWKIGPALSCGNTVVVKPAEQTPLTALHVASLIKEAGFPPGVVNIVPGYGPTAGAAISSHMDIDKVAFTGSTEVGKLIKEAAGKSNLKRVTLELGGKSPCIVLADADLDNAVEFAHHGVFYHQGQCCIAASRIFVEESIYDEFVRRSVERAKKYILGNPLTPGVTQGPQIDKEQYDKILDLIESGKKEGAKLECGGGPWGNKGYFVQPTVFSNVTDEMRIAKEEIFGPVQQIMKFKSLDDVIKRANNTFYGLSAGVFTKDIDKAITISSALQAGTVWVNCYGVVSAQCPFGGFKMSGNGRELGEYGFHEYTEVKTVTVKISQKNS
Test: qHTS Assay for Inhibitors of Aldehyde Dehydrogenase 1 (ALDH1A1);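 as to activity, negative = inhibition: plate controls were no enzyme wells and a reference inhibitor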
Conditions: Purified ALDH1A1, NADH fluorescence, propionaldehyde substrate; series mostly up to 75.3 µM; activity, negative = inhibition: at the top concentration
Potency is read from the fitted curve at half-maximal effect.

SMILES | activity, negative = inhibition | Potency
Cc1cccc(NC(=O)c2sc3nc4c(c(-c5ccco5)c3c2N)CCC4)c1 |  | 12.6 µM (active)
O=C(Nc1ccc(Br)cn1)c1ccc([N+](=O)[O-])cc1Cl | -6.95% (inactive) | 
NS(=O)(=O)c1ccc(NC(=O)COC(=O)c2ccc(Cl)nc2)cc1 | 13.1% (inactive) | 
CCOC(=O)c1c(C)[nH]c2c1-c1ccccc1C(=O)C2=O | 4.42% (inactive) | 
CC1(C)CC(=O)C=C(N2CCOCC2)C1 | -1.31% (inactive) | 
COc1ccc(OC)c(N=Cc2c(O)[nH]c3ccccc23)c1 | -3.97% (inactive) | 
Cc1ccc(C(=O)c2c(NC(=O)c3ccccc3)sc(C)c2C)cc1 |  | 25.1 µM (active)
C=CCn1c(-c2ccc3[nH]c(C)c(C)c3c2)n[nH]c1=S |  | 12.6 µM (active)
O=C(Cn1c(=S)nc2ccccn21)N1CCc2ccccc2C1 | -9.63% (inactive) | 
Cc1cc(=O)oc(C)c1C(=O)NCCN(C)Cc1ccccc1 | -12% (inactive) | 
Cc1ccc(NC2=C(Cl)C(=O)OC2OC(=O)c2ccccc2C)cc1 (stereo not drawn) | -0.981% (inactive) | 
S=c1[nH]nc(-c2ccc(Cl)cc2)n1CC1CCCO1 (stereo not drawn) | -4.07% (inactive) | 
O=[N+]([O-])c1ccccc1Nc1ccc(O)cc1 | -3.44% (inactive) | 
CCc1cc(C(=O)c2ccc(OC)cc2)c(NC(=O)CN2CCN(C)CC2)s1 | 1.85% (inactive) | 
CCCC[C@@H]1C[C@H]1C(NC(=O)c1ccc(-c2ccccc2)cc1)c1ccc(-c2ccccc2)cc1 (stereo partly drawn) | 6.85% (inactive) | 
Cc1cccc(NC(=S)Nc2ccc3cn[nH]c3c2)c1 |  | 10 µM (active)
CS(=O)(=O)N(CC(=O)NC1CCCC1)Cc1ccc(F)cc1 | 2.61% (inactive) | 
C/C(=N/OC(=O)c1c(-c2c(F)cccc2Cl)noc1C)c1cnccn1 | -4.17% (inactive) | 
CCOc1ccc(NC(=O)CN(C)CC(=O)NC(C)c2ccccc2)cc1OCC (stereo not drawn) | -0.197% (inactive) | 
Fc1cccc(Cc2noc(CN3CCN(c4cnccn4)CC3)n2)c1 | -4.08% (inactive) | 
O=C(CCNS(=O)(=O)c1ccc(Br)s1)NCc1ccccc1Cl | 3.59% (inactive) | 
Clc1ccc(CSc2nnc3c(n2)[nH]c2ccccc23)cc1 |  | inactive
COc1ccc([C@H]2[C@H](C(C)=O)N3N=Cc4ccccc4C3C23C(=O)OC(C)(C)OC3=O)cc1 (stereo partly drawn) |  | 10 µM (active)

SMILES | activity, negative = inhibition | Potency
c1ccc(CN=C2Nc3ccccc3CS2)nc1 | 0.764% (inactive) | 
O=C(Nc1ccccc1Cl)c1ccc2nsnc2c1 | 0.565% (inactive) | 
Cc1cc(=O)[nH]c(N/N=C/c2c(C)nn(-c3ccccc3Cl)c2Cl)n1 |  | 5.01 µM (active)
Cc1ccc(-c2n[nH]c(=S)n2/N=C/c2cc3c(cc2[N+](=O)[O-])OCO3)cc1 | -17.2% (inactive) | 
O=C(CSc1nnc(-c2ccccc2)o1)N1CCOCC1 | 8.79% (inactive) | 
O=S(=O)(c1cccs1)N1CCN(Cc2ccccc2)CC1 | -10.3% (inactive) | 
CCN(CC)S(=O)(=O)c1ccc(C)c(NC(=O)COc2ccc(Br)cc2Cl)c1 | 0.658% (inactive) | 
NS(=O)(=O)c1ccc(CNC(=O)c2ccc(Cl)cc2[N+](=O)[O-])cc1 | -11.9% (inactive) | 
COC(=O)C1=C(C)N(C)C(=S)NC1c1cc(OC)ccc1OC (stereo not drawn) | 5.5% (inactive) | 
CCOC(=O)c1sc2nc(C)nc(Nc3ccc(OC)c(OC)c3)c2c1C | -1.57% (inactive) | 
COC(=O)c1c(NC(=O)c2cccs2)sc2c1CCCC2 | 5.12% (inactive) | 
COc1cccc(/C=C2\SC(=N)N(c3ccc(F)cc3)C2=O)c1 | 4.62% (inactive) | 
COCCNC(=O)CCCn1c(=O)c2ccccc2n(Cc2cccc([N+](=O)[O-])c2)c1=O | 25.2% (inactive) | 
COc1ccc(C2=CC(c3cccc(OC)c3)n3nnnc3N2)cc1 (stereo not drawn) | 3.52% (inactive) | 
O=C(/C=C/c1ccc(Cl)cc1Cl)NCc1ccco1 | -14.2% (inactive) | 
O=C(O)CCN(Cc1ccccc1)S(=O)(=O)c1c(Cl)cccc1Cl | -4.7% (inactive) | 
COc1ccc(N2CCN(Cc3ccc(Br)s3)CC2)cc1 |  | 25.1 µM (active)
CC(C)Nc1nnc(SCC(=O)/C=C2\N(C)c3ccccc3C2(C)C)s1 | -2.25% (inactive) | 
CCOc1c(OC)cc(C2C(C#N)=C(N)Oc3n[nH]c(-c4ccncc4)c32)cc1OC (stereo not drawn) | 1.31% (inactive) | 
O=[N+]([O-])c1cccc(-c2nnc3c4ccccc4c4ccccc4n23)c1 | -0.482% (inactive) | 
COCC1CCCN(Cc2nc(-c3ccc4c(c3)OCO4)no2)C1 (stereo not drawn) | 4.51% (inactive) | 
CCOC(=O)/C=c1\s/c(=C\c2ccc(C#N)cc2)c(=O)n1CC(=O)Nc1cccc(C)c1C | 1.24% (inactive) | 
COc1ccc(-n2cnnc2SCC(=O)Nc2cccc([N+](=O)[O-])c2)cc1 | 5.76% (inactive) | 

SMILES | activity, negative = inhibition | Potency
CC(=O)c1ccc(NC(=O)C(C)NCc2ccc(Cl)cc2)cc1 (stereo not drawn) | 1.47% (inactive) | 
Cc1ccc2c(c1)C(O)(CC(=O)c1cccc(-n3cccc3)c1)C(=O)N2 (stereo not drawn) | 3.09% (inactive) | 
CCn1cc(C(=O)N2CCN(Cc3ccc4c(c3)OCO4)CC2)c2cc(OC)c(OC)cc2c1=O |  | 2.24 µM (active)
CCCC(=O)NC(=S)Nc1ccc(CN2CCOCC2)cc1 | 0.202% (inactive) | 
COc1cccc(CNC(=O)c2n[nH]c3ccccc23)c1 | 0.331% (inactive) | 
O=C1c2oc3ccc(Br)cc3c(=O)c2C(c2cccc(F)c2)N1CCO (stereo not drawn) | 2.17% (inactive) | 
CCc1c(SCCC(=O)O)nc2ccccc2c1C | -7.58% (inactive) | 
S=C(NCCCc1cnc[nH]1)NCCCN(Cc1ccc(Cl)c(Cl)c1)c1ccc(Br)cn1 | 16.4% (inactive) | 
CCCCCCCC[C@@H](O)/C=C/C=C/C=C\[C@@H](O)CCCC(=O)O | 12.3% (inactive) | 
COC(=O)CN1C(=O)N/C(=C/c2ccc(OC)c(C)c2OC)C1=O |  | 6.31 µM (active)
O=C(Nc1ccccc1Cc1ccccc1)c1ccc2c(c1)SC1=NS(=O)(=O)CCN12 |  | 7.94 µM (active)
CSc1nnc2c(n1)OC(c1cn(C)c3ccccc13)N(C(C)=O)c1ccccc1-2 (stereo not drawn) |  | 3.98 µM (active)
O=C(CCc1ccccc1)NCc1cccnc1 | 3.47% (inactive) | 
O=C(Nc1cccc2cccnc12)c1cccc(N2C(=O)CCC2=O)c1 | -7.93% (inactive) | 
Cc1ccc(S(=O)(=O)N2CCN(CC(=O)N/N=C/c3ccc(Br)s3)CC2)cc1 | 0.942% (inactive) | 
COc1ccc(C(=O)Nc2cc(C)ccc2NC(=O)COc2ccccc2)cc1 |  | 3.98 µM (active)
Cc1cc(NC(=O)CN2C(=O)NC(C)(CCc3ccccc3)C2=O)no1 (stereo not drawn) | 0.49% (inactive) | 
Cc1ccc(CN2CCN(Cc3ccccc3-c3ccco3)CC2CCO)o1 (stereo not drawn) | 8.18% (inactive) | 
OC(COc1ccc(CN2CCSCC2)cc1)CN1CCCCC1 (stereo not drawn) | 8.28% (inactive) | 
Cc1ccc(C(=O)Cc2nnc(C)s2)cc1 | 5.21% (inactive) | 
Cc1ccc(C(CC(=O)O)Nc2nc(N3CCCCC3)nc(N3CCCCC3)n2)cc1 (stereo not drawn) |  | 25.1 µM (active)
CC(=O)C1=C(O)C(=O)N(c2cccnc2)C1c1ccc([N+](=O)[O-])cc1 (stereo not drawn) |  | 20 µM (active)
